BoNT-A LC inh2 – blocks Botulinum neurotoxin A light chain protease. multiplex microsphere protease substrate cleavage, flow cytometry. inhibition, % at 10 µM. actives 0.17% (n = 360,000). AID 588499; note: plate controls were buffer without enzyme for full effect and enzyme alone for no effect
VHR inh abs – blocks human VHR1 dual specificity phosphatase; recombinant VHR phosphatase, pNPP absorbance; inhibition, % at 13.3 µM; actives 0.52% (n = 290,000); in the data active = inhibition above about 50%
Target sequence (P51452 whole entry, looked up): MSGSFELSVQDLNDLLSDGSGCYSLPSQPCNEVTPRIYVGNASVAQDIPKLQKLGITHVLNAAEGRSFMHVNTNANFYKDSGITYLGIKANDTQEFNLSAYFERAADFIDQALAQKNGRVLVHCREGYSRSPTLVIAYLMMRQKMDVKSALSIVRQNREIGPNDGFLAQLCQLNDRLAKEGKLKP
Bead autofluor – compound fluorescence in toxin protease inhibitor counterscreen | AID 624483 | compound autofluorescence counterscreen, microsphere flow cytometry; active compounds read high | fluorescence intensity (concentration not given with the values) | actives 3.1% (n = 360,000); in the data active = fluorescence intensity above about 16000; inconclusive = no clear call, values can overlap the other calls
Anthrax LF inh2 – anthrax lethal factor protease inhibition. multiplex microsphere protease cleavage assay, LF. inhibition, % at 10 µM. actives 0.12% (n = 360,000). AID 588501; note: plate controls were buffer without enzyme for full effect and enzyme alone for no effect
BoNT-F LC inh – blocks Botulinum neurotoxin F light chain protease; actives 0.22% (n = 360,000); inhibition, % at 10 µM; Multiplex microsphere protease cleavage assay, flow cytometry; AID 588497; in the data active = inhibition above about 35%, passing the limit was not always enough; inconclusive = no clear call, values can overlap the other calls; note: plate controls were buffer without enzyme for full effect and enzyme alone for no effect
MazEF act – MazEF (E. coli) toxin RNase activation; activation, % at 20 µM; P0AE70; FAM/BHQ RNA-DNA oligo cleavage fluorescence, 5 h; actives 0.32% (n = 350,000); in the data active = activation above about 50%
Target sequence (P0AE70 whole entry, looked up): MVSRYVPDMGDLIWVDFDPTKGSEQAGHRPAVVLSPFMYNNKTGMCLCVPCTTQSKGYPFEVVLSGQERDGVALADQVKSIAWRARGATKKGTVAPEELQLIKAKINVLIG
* = called active by the depositor. Hits are enriched below; roughly 4% of the tested compounds scored in any of these assays. Cut-off read from the data, not from the text of the source, unless noted: active = inhibition above about 30%; inconclusive = no clear call, values can overlap the other calls; inactive = below that.

What do the screens show for `CCOC(=O)c1oc2ccccc2c1NC(=O)c1cccc(OC)c1OC`?
BoNT-A LC inh2: 2; VHR inh abs: 13; Bead autofluor: 18642*; Anthrax LF inh2: -2; BoNT-F LC inh: 1; MazEF act: -2

What do the screens show for `CCC(CNc1cc(OC)cc2cccnc12)NC1CCCCC1` (stereo not given)?
BoNT-A LC inh2: -3; VHR inh abs: 54*; Bead autofluor: 2533; Anthrax LF inh2: -39; BoNT-F LC inh: inconclusive; MazEF act: 5

What do the screens show for `COc1cc(C(=O)NCc2ccc(C)cc2)ccc1OCc1c(C)noc1C`?
BoNT-A LC inh2: 0; VHR inh abs: -2; Bead autofluor: 3047; Anthrax LF inh2: -6; BoNT-F LC inh: -7; MazEF act: -16

Results for Cc1ccc(CNC(=O)c2c(C)cc(=O)oc2C)cc1 ?
BoNT-A LC inh2: -1; VHR inh abs: 7; Bead autofluor: 10776; Anthrax LF inh2: -3; BoNT-F LC inh: 3; MazEF act: 4

Results for CC1=C(C(=O)Nc2ccccc2C)C(c2ccc(C)o2)N2C(=O)CSC2=N1 (stereo not given) ?
BoNT-A LC inh2: 4; VHR inh abs: -5; Bead autofluor: 20714*; Anthrax LF inh2: -8; BoNT-F LC inh: 3; MazEF act: -6

How did COc1cccc(-n2nnc3c(=O)n(Cc4c(F)cccc4Cl)cnc32)c1 do in these assays?
BoNT-A LC inh2: -1; VHR inh abs: -20; Bead autofluor: 8778; Anthrax LF inh2: -3; BoNT-F LC inh: -13; MazEF act: 90*

How did COc1ccc(-c2cc(C(=O)O)c(C)o2)cc1OC do in these assays?
BoNT-A LC inh2: 1; VHR inh abs: 6; Bead autofluor: 20243*; Anthrax LF inh2: -5; BoNT-F LC inh: 0; MazEF act: 2

How did O=C(CCc1c[nH]c2ccccc12)NCCc1ccc(O)cc1 do in these assays?
BoNT-A LC inh2: 4; VHR inh abs: 34; Bead autofluor: 3926; Anthrax LF inh2: 7; BoNT-F LC inh: 13; MazEF act: 0

What do the screens show for `O=C(CN1C(=O)c2cccc3cccc1c23)NCc1ccc2c(c1)OCO2`?
BoNT-A LC inh2: inconclusive; VHR inh abs: -18; Bead autofluor: 23642*; Anthrax LF inh2: -1; BoNT-F LC inh: -2; MazEF act: -2

What do the screens show for `Cc1cc(Cl)ccc1OCC(=O)NCCOC(=O)Nc1sc(=S)n(C)c1C`?
BoNT-A LC inh2: -1; VHR inh abs: -6; Bead autofluor: 2564; Anthrax LF inh2: -2; BoNT-F LC inh: -2; MazEF act: 3

Results for CCOc1ccc(C(=O)c2ccc(OCC)c(N)c2)cc1N ?
BoNT-A LC inh2: 0; VHR inh abs: 34; Bead autofluor: 16397*; Anthrax LF inh2: -4; BoNT-F LC inh: -2; MazEF act: -5

How did CCn1c(SCC(=O)NCCOC)nc2sc(C)c(C)c2c1=O do in these assays?
VHR inh abs: 33

What do the screens show for `COc1ccc(C2=Nn3c(nnc3-c3ccccc3OC)SC2)cc1OC`?
VHR inh abs: 38; MazEF act: 3

What do the screens show for `O=C(N/N=C/c1cccc([N+](=O)[O-])c1O)c1cccs1`?
BoNT-A LC inh2: -1; VHR inh abs: 56*; Bead autofluor: 2441; Anthrax LF inh2: -1; BoNT-F LC inh: -3; MazEF act: -3

How did CCOC(=O)N1CCN(C(=O)Nc2ccccc2)CC1 do in these assays?
BoNT-A LC inh2: 0; VHR inh abs: -10; Bead autofluor: 4512; Anthrax LF inh2: -2; BoNT-F LC inh: -3; MazEF act: 9

What do the screens show for `CCCCC(=O)C1C(=O)NC(=O)NC1=O`?
BoNT-A LC inh2: 2; VHR inh abs: 10; Bead autofluor: 19202*; Anthrax LF inh2: -3; BoNT-F LC inh: 3; MazEF act: 3

How did COc1ccccc1/C=C(/CC(=O)NCc1ccccc1)c1nc2ccccc2s1 do in these assays?
BoNT-A LC inh2: 1; VHR inh abs: 54*; Bead autofluor: 2567; Anthrax LF inh2: -1; BoNT-F LC inh: -6; MazEF act: 13

How did Cc1ccc(C(=C2C3C=CC2C2C(=O)NC(=O)C32)c2ccc(C)cc2)cc1 (stereo not given) do in these assays?
BoNT-A LC inh2: 1; VHR inh abs: 11; Bead autofluor: 20213*; Anthrax LF inh2: -1; BoNT-F LC inh: 3; MazEF act: 6

How did CCCCC(=O)c1c(C)cc(C)[nH]c1=O do in these assays?
BoNT-A LC inh2: -1; VHR inh abs: 27; Bead autofluor: 4087; Anthrax LF inh2: -5; BoNT-F LC inh: -3; MazEF act: 6

What do the screens show for `COc1ccc(-c2nnc(NC(=O)c3cc(C)on3)s2)cc1`?
BoNT-A LC inh2: inconclusive; VHR inh abs: 6; Bead autofluor: 17016*; Anthrax LF inh2: -2; BoNT-F LC inh: -3; MazEF act: -5

How did COc1ccccc1OCc1ccc(C(=O)N2N=C(C(F)F)CC2(O)C(F)F)o1 (stereo not given) do in these assays?
BoNT-A LC inh2: -3; VHR inh abs: 23; Bead autofluor: 16851*; Anthrax LF inh2: -1; BoNT-F LC inh: -4; MazEF act: 0

What do the screens show for `O=c1cc(CSc2nnnn2-c2ccccc2)nc(Nc2ccc(F)cc2)[nH]1`?
BoNT-A LC inh2: 0; VHR inh abs: -6; Bead autofluor: 23279*; Anthrax LF inh2: 0; BoNT-F LC inh: 3; MazEF act: 3

Results for CCN(CC)S(=O)(=O)c1ccc(C(=O)NC2=NCCS2)cc1 ?
BoNT-A LC inh2: 0; VHR inh abs: 4; Bead autofluor: 4122; Anthrax LF inh2: -5; BoNT-F LC inh: -4; MazEF act: -8

What do the screens show for `O=C(COc1ccc(S(=O)(=O)NC2CCCCC2)cc1Cl)Nc1ccc2c(c1)OCO2`?
BoNT-A LC inh2: -4; VHR inh abs: -2; Bead autofluor: 25024*; Anthrax LF inh2: -3; BoNT-F LC inh: -7; MazEF act: 1

Results for O=C(Cn1cnc2ccccc21)NCCCN1CCOCC1 ?
BoNT-A LC inh2: -4; VHR inh abs: -2; Bead autofluor: 24254*; Anthrax LF inh2: -3; BoNT-F LC inh: -7; MazEF act: 1

What do the screens show for `O=C(CCc1ccccc1)c1ccc2c(c1)OCCCO2`?
BoNT-A LC inh2: inconclusive; VHR inh abs: 6; Bead autofluor: 19780*; Anthrax LF inh2: -1; BoNT-F LC inh: 4; MazEF act: -1

How did CN(CC(=O)NNC(=O)c1cccnc1)S(=O)(=O)c1cc(Cl)ccc1Cl do in these assays?
BoNT-A LC inh2: -1; VHR inh abs: -2; Bead autofluor: 2691; Anthrax LF inh2: -3; BoNT-F LC inh: -4; MazEF act: 7

Results for O=C1NC(c2cccnc2)Nc2sc3c(c21)CCCC3 (stereo not given) ?
BoNT-A LC inh2: -1; VHR inh abs: 9; Bead autofluor: 10852; Anthrax LF inh2: 4; BoNT-F LC inh: -6; MazEF act: -2

Results for Cc1c(C(=O)NCCSCc2c(F)cccc2Cl)cnn1-c1ccc(Cl)cc1 ?
BoNT-A LC inh2: 1; VHR inh abs: 20; Bead autofluor: 3049; Anthrax LF inh2: -8; BoNT-F LC inh: inconclusive; MazEF act: 1
